Pf Dd2 growth – inhibitors of Plasmodium falciparum Dd2 growth; 4.3% of 120,000 active; P. falciparum Dd2 growth, SYBR Green, 72 h; Potency, µM (highest dose often 28.9 µM), for the others: top-dose activity, negative = inhibition, actives largely listed as inhibitors; AID 1347417; active = well fitted inhibition curve with a large enough effect;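 also: plate controls were DMSO vehicle for no effect and reference drug for full effect; nearly all actives have a fitted effect of over 65% in size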
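Infected erythrocytes (Dd2, 0.3% parasitemia, 2.5% hematocrit final) are added to compound in RPMI-1640/Albumax II medium, grown 72 h at 37C in low oxygen, then lysed with saponin/Triton-X containing SYBR Green and read by fluorescence.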
* hit, by the source's call; i = inactive; [ ] = remark or other dose. Many of the other results were omitted from the sample, so hits are more common in it than they were. Potency is read from the fitted curve at half-maximal effect.

SMILES	Pf Dd2 growth
O=C1N(Cc2ccccc2)CCOC12CCN(Cc1cc(F)ccc1F)CC2	i
Cc1ccccc1NC(=O)CCN1C(=O)c2ccccc2Sc2ncccc21	7%
CCc1nc2c(c(-c3ccc(Cl)cc3)n1)CCN(Cc1ccccc1)CC2	i
COc1ccc(-c2nnc([C@H]3CCN(Cc4cccc(C#N)c4)C3)o2)cc1	14µM*
CC1(C)C(=O)N(CC(=O)Nc2ccc(Cl)cc2)c2ccccc21	13%
Cc1ccc(-c2noc([C@@H]3Cc4nc[nH]c4CN3CC3CCCCC3)n2)cc1	-13%[44.1 µM]
COc1ccc(NC(=O)CCc2nc3c(C)nn(-c4ccc(C)cc4)c3n(C)c2=O)cc1	4%
O=C(CSc1nc(-c2cccc(F)c2)[nH]c1-c1ccccc1)Nc1ccc2c(c1)OCCO2	11µM*
CCC(=O)N1c2ccccc2CC1C(=O)NCCCN1CCN(c2ccc(F)cc2)CC1 (stereo not drawn)	-13%
COc1ccc2nc([C@H]3CCN(C4CCCCC4)C3)[nH]c2c1	-6%[44.1 µM]
CC(=O)NC1(C)CCCN(Cc2ccc(Oc3ccccc3)cc2)C1 (stereo not drawn)	i
O=c1[nH]c(N2CCOCC2)nc2c1CCN(Cc1ccc(Cl)cc1)CC2	-10%[5.79 µM]
c1cncc(-c2ccnc(NCC(c3cccnc3)N3CCCCC3)n2)c1 (stereo not drawn)	-13%
COc1ccc(CN2CCC(N3CCCCCC3=O)CC2)cc1	13%[44.1 µM]
COc1cc(C2N=C(N)Nc3nc4ccccc4n32)ccc1OCCC(C)C (stereo not drawn)	-25%
Cc1ccc2c(=O)cc(CSc3ccccc3)[nH]c2c1C	i
COc1ccc(CN2CCC3(CC2)CNC(=O)c2ccccc2O3)cc1	1%
O=C(CCC[C@@H]1[C@H]2CCCN3CCC[C@@H](CN1C(=O)c1ccccc1)[C@@H]23)NCCN1CCCCC1	-13%
COc1cc(=O)n2c(c1C(=O)Nc1cccc(Cl)c1)CCCC2	66%
Cc1ccc2nc(-c3ccc(O)cc3)c(Nc3ccc4c(c3)OCCO4)n2c1	-5%
CC(=O)c1ccc(NS(=O)(=O)c2ccc(-n3cccn3)cc2)cc1	2%
O=C([C@@H]1C[C@H](F)CN1S(=O)(=O)c1ccc(Cl)s1)N1CCc2ccccc2C1	-8%
O=C(O)CCCC(=O)N1Cc2ccccc2CC2(CCCCN2CC2CCCC2)C1 (stereo not drawn)	7%
O=C(NC1CCN(c2cc(-c3ccccc3)[nH]n2)CC1)c1ccccc1	-3%
COc1ccc(CNC(=O)c2cccc(N3CCCS3(=O)=O)c2)cc1OC	30%[5.79 µM]
SMILES	Pf Dd2 growth
CCc1nc2c(c(-c3ccc(Cl)cc3)n1)CCN(Cc1ccc(F)cc1)CC2	-10%
CCN(CC)C(=O)CN1CCC(=O)N(Cc2ccc(F)cc2)C(C(C)C)C1 (stereo not drawn)	-17%
CCN(CC)CCCNC(=O)CSc1nc2nc(C)c(Cc3ccccc3C)c(C)n2n1	-5%
O=C(NC1CCN(Cc2ccccc2)CC1)c1ccc(Cn2c(=O)c3ccccc3n(Cc3ccc(F)cc3)c2=O)cc1	10µM*
CCOc1ccc(/C=C/c2nc3ccccc3n2S(=O)(=O)c2ccc(Br)cc2)cc1	11µM*
CN(C(=O)Cn1ccn2nc(-c3ccc(F)cc3)c(CO)c2c1=O)c1ccccc1	i
O=C(Cn1c(=O)n(CC2CCC(C(=O)NCCc3ccccc3)CC2)c(=O)c2ccccc21)Nc1cccc(F)c1 (stereo not drawn)	-2%
CC(=O)Nc1ccc(S(=O)(=O)N[C@H]2CO[C@H]3[C@@H]2OC[C@H]3OC(=O)Nc2ccc(Oc3ccccc3)cc2)cc1	6.3µM*
CC(C)(C)OC(=O)N1CCC(c2c(C(=O)N3CCN(c4ncccn4)CC3)cnn2-c2cccc(F)c2)CC1	8%
Cc1ccc2oc(-c3ccc(NC(=O)CCC(=O)O)cc3)nc2c1	14%
COc1ccc(CN2CC(Oc3ccc(F)cc3F)C2)cc1	-30%[44.1 µM]
CCc1ccc(Oc2nc3c(C)cccn3c(=O)c2/C=C(\C#N)c2nc3ccccc3s2)cc1	i
Cc1ccc([S+](=O)([O-])N2CCc3nc(C)nc(-c4ccc(Cl)cc4)c3CC2)cc1	13%
Cc1ccc(Cl)cc1N1CCN(C(=O)c2cn(C)c3ccc(S(=O)(=O)N4CCCCC4)cc3c2=O)CC1	10%
COC(=O)C1=C(C)N=C2SC=C(CC(=O)NCc3ccccc3)N2C1c1ccccc1F (stereo not drawn)	-19%
Cc1cnc(CC2CCN(C(=O)CCc3c[nH]c4ccccc34)C2)n1CC1CC1 (stereo not drawn)	i
Cc1nnc(-c2cc(-c3ccccc3)ccn2)n1CCN1CCOCC1	i
O=C([C@@H]1C[C@H](Oc2cccnc2)CN1C(=O)NC1CCCCC1)N1CCCC1	23%
COCCN1C(=O)c2ccccc2C(C(=O)NCC(C)C)C12CCCC2 (stereo not drawn)	1%
Cc1cc(C)cc(OCC(=O)N(Cc2ccc(Cl)cc2)CC2CCCO2)c1 (stereo not drawn)	-20%
O=C(NCCCN1CCCCCC1)c1ccc2c(c1)sc1nc(-c3ccccc3)cn12	10µM*
Cc1nn(-c2ccc(C(F)(F)F)cc2)c(C)c1[C@@H]1C=C[C@@H](NS(=O)(=O)c2ccccc2)C1	i
COc1cccc(NC(=O)N(CCC(C)C)C2CCN(C(C)C)CC2)c1	i
Cc1cccc(N2CCN(C(=O)c3cnn(-c4ccccc4)c3C3CCN(C(=O)OC(C)(C)C)CC3)CC2)c1C	10µM*
O=C(c1ccccc1F)N1CCC(c2nn(Cc3ccccc3)c(=O)[nH]2)CC1	27%
SMILES	Pf Dd2 growth
CCOC(=O)c1[nH]c(C)c(CCC(=O)N2CCN(c3cccc(OC)c3)CC2)c1C	4µM*
COc1ccc(C(=O)N[C@@H]2C=C[C@@H](c3c(C)nn(-c4ccccc4)c3C)C2)cc1	-24%[44.1 µM]
COC(=O)c1ccc2nc(CO[C@H]3CN(C(C)C)C[C@H]3F)[nH]c2c1	i
Cc1cnc(C2CC2)n1C1CCN(C(=O)N(C)C)CC1	i
N#Cc1cccc(NC(=O)c2ccc3c(c2)N(Cc2cccc(Cl)c2)C(=O)c2ccccc2S3(=O)=O)c1	2.2µM*
O=C1NCCCCCCN(Cc2ccncc2)[C@@H]2CN(S(=O)(=O)c3ccccc3)CC[C@H]12	10µM*
COc1ccc(C)cc1NC(=O)c1oc2ccc(S(=O)(=O)N(C)C3CCCCC3)cc2c1C	29%
Cc1ccc(-c2c3c(=O)n(C)c(=O)n(C)c3cn2-c2cc(C)ccc2O)cc1	5.6µM*
COCC1CN(C2CCC2)CC12CCN(C(=O)c1cnc(C)cn1)CC2 (stereo not drawn)	i
O=C1CO[C@H]2CCN(Cc3cccc(OC(F)(F)F)c3)CC[C@@H]2N1Cc1ccccc1	i
CCc1ccc2oc(C(=O)NCC(c3ccc(Cl)cc3)N3CCOCC3)c(C)c2c1 (stereo not drawn)	11µM*
Cc1ccsc1C(=O)Nc1ccc2c(N3CCCCC3)ncnc2c1	11µM*
CN1CCC(NC(=O)c2ccc3c(c2)n(Cc2ccc(F)cc2)c(=O)c2ccnn23)CC1	2.5µM*
COc1ccc(-c2csc3ncnc(Nc4cccc(F)c4)c23)cc1	47%
CC(=O)N1Cc2ccccc2CC2(CCCN(C)C2)C1 (stereo not drawn)	-7%[44.1 µM]
COCC1CN(C(C)=O)CC12CCNCC2 (stereo not drawn)	3%
